GRP78 ERSR act: ER stress response induction in glioma. AID 602332. 0.02% of 420,000 active. Potency, µM, for inactives: at the top dose activation, most hits filed as activators. U87-MG GRP78 promoter luciferase reporter, 16 h; note: series mostly up to about 76 µM; % of control where 0% means no effect; nearly all actives have a fitted effect of over 35% in size
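Stably transfected U87-MG glioma cells carrying a GRP78-based luciferase sensor; 16 h compound incubation. Luminescence end-point read 10 min after Bright-Glo addition at room temperature.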
AT treatment: potential ataxia-telangiectasia treatments restoring KAP-1 phosphorylation; F2112 A-T fibroblasts, KAP-1 phosphorylation AlphaLISA; neocarzinostatin DNA damage 30 min before lysis; Potency, µM (series often up to 57.5 µM), for inactives: at the top dose activation, usual class: activators; 0.19% of 320,000 active; AID 485349; note: % of control where 0% means no effect; nearly all actives have a fitted effect of over 45% in size
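hTERT-immortalized A-T patient fibroblasts (F2112), 500 cells/well in OPTI-MEM, 1% FBS, got compounds for 60 min, then NCS for 30 min at 37C. Lysates were then assayed for phospho-KAP-1 by AlphaLISA (anti-pKAP1 donor, anti-KAP1 acceptor beads), 6 hr at 25C.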
Abeta rescue: compounds reversing amyloid beta toxicity in yeast; 0.063% of 410,000 active; AID 1347071; yeast expressing A-beta42, growth rescue, OD600, 48 h; response scale: 0% DMSO, 100% iron-clioquinol control; Potency, µM (top dose mostly 46.1 µM), usual class: activators; note: nearly all actives have a fitted effect of over 55% in size
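Growth rescue measured by 600 nm absorbance after 48 h yeast culture at 30 C with compound. Values normalized between DMSO and an equimolar ferric chloride plus clioquinol control.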
Mito fusion yeast: mitochondrial division inhibition or fusion activation; S. cerevisiae fusion-defective mutant growth rescue, CellTiterGlo 48 h; Potency, µM (top dose mostly 46.1 µM), for the others: at the top dose growth rescue (activation), hits mostly activators; AID 485298; 0.23% of 320,000 active; note: % of control where 0% means no effect; nearly all actives have a fitted effect of over 45% in size
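Read-out: ATP-based luminescence (CellTiterGlo, 10 min ambient) reporting growth of fusion-defective ts yeast after 48 hours at 37C on glycerol/ethanol YPEG medium in the presence of compound.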
aSyn yeast inh: rescues yeast growth from alpha-synuclein toxicity. AID 652106. 0.14% of 370,000 active. Yeast expressing alpha-synuclein, growth rescue, BacTiter-Glo, 24 h. Potency, µM (highest dose often 46.1 µM), without a hit: top-dose growth rescue (activation), usual class: activators; note: % of control where 0% means no effect; nearly all actives have a fitted effect of over 65% in size
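Screening used galactose-induced yeast with toxic alpha-synuclein levels, exposed to compound for 24 hr at 30 deg C. Cell growth, read with BacTiter-Glo luminescence, gave the measured signal.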
TDP43 rescue: rescues yeast growth from TDP-43 toxicity. 1.8% of 410,000 active. AID 652104. TDP-43 expressing yeast growth rescue, BacTiter-Glo, 24 h. Potency, µM (highest dose often 46.1 µM), for the others: top-dose growth rescue (activation), usual class: activators; note: % of control where 0% means no effect; nearly all actives have a fitted effect of over 50% in size
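In this qHTS, compounds that restore growth of yeast expressing TDP-43 appear as activators. Cells (OD600=0.02, galactose medium, raffinose-pregrown) are incubated with compound 24 hr at 30 deg C and growth is quantified by BacTiter-Glo.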
Starred values were filed as active, the others as inactive; i = inactive; ? = inconclusive; nt = not tested or not shown; [ ] = another dose, or the depositor's remark. Only some compounds are listed: those with a hit (about 2.1% of all), similar ones and a draw of the others. Calls come from the whole dose curve; as a rule, active = well fitted curve in the direction sought with a large enough effect; inconclusive = small, poorly fitted or top-dose-only effect, or another doubt; inactive = no such curve, though single readings can be large; an effect the other way counts as inactive or inconclusive. Potency is the fitted concentration of half-maximal effect.

SMILES | GRP78 ERSR act | AT treatment | Abeta rescue | Mito fusion yeast | aSyn yeast inh | TDP43 rescue
CC(=O)N1CCN(C(C)=O)c2ccccc21 | -5% | nt | i | nt | -4% | 20%
CCc1nc2ccc(C(=O)Nc3cc(-c4ccccc4)ccc3OC)cn2c1N(C)CCC(C)C | -5% | nt | i | nt | -55% | -81%
O=C(C1CCN(S(=O)(=O)c2ccc3ccccc3c2)CC1)N1CCN(c2ncccn2)CC1 | -6% | -4% | i | 28% | 7% | 20µM*
O=C1C(Cl)=C(Nc2ccccc2)C(=O)c2ccccc21 | -11% | 5µM* | i | -1% | -9% | -2%
CN(C)S(=O)(=O)Oc1ccsc1C(=O)Nc1cccc(Cl)c1Cl | -2% | 11% | i | 13% | 9% | 18µM*
CC(=O)Oc1ccc(/C=C2/CCc3ccccc3C2=O)cc1 | -14% | 2% | i | -2% | -30% | 11µM*
COCCOC(=O)c1c(C)oc2ccc(OCc3ccccc3)cc12 | -5% | 18% | i | 11µM* | -19% | -4%
Cc1nc(-c2ccc(Br)cc2)ccc1C(=O)O | -2% | -10% | i | 9% | -9% | 16µM*
COc1cccc(CNC(=O)c2cc3n(n2)CCCN(Cc2ccc(C)cc2)C3=O)c1OC | -2% | nt | i | nt | nt | 12%
CC(NC(=O)c1cc(F)ccc1F)c1nnc2n1CCN(Cc1ccc(-c3ccccc3)cc1)CC2 (stereo unspecified) | -5% | nt | nt | nt | nt | nt
c1ccc(CSc2nc3ncccn3n2)cc1 | -1% | -4% | i | 2% | -9%[1.84 µM] | 16µM*
CC1=CCC2C(=O)N(c3cccc(C(=O)NCc4ccccc4)c3)C(=O)C2C1 (stereo unspecified) | -4% | 4% | i | 10% | 5% | 1%
Fc1ccc2nc(Nc3nc4cc5c(cc4s3)OCO5)sc2c1 | ? | 1% | i | 9% | -13% | 11%
CC1CC(C)CN(c2nc(N(C)c3ccccc3)nc(N)c2[N+](=O)[O-])C1 (stereo unspecified) | -2% | 1% | i | -4% | 16% | 18µM*
COCCNc1nc(-c2ccc(Cl)cc2C)c2sccc2n1 | -1% | nt | i | nt | 10% | 22µM*
Cc1nc2ccc3nc(NC(=O)c4ccc5c(c4)OCCO5)sc3c2s1 | 2% | 25µM* | i | -2% | -10% | -20%
COc1ccc(C(=O)CC2(C(=O)O)CCCCC2)cc1 | -6% | 14% | i | 3% | 14% | 16µM*
O=C(Cc1ccc(-n2cccc2)cc1)N1CCN(c2ccccc2F)CC1 | -6% | 3% | i | 10% | 0% | 18µM*
COc1cc(C(=O)Nc2c(C(=O)Nc3ccccc3F)oc3ccccc23)cc(OC)c1OC | 1% | nt | i | nt | nt | 24%
COc1ccccc1N1CCN(C(=O)c2cc(=O)c3ccc(C)cc3o2)CC1 | -1% | 7% | i | 18% | -8% | ?
CC1=C(C(=O)OCc2ccccc2)C(c2ccccc2Cl)NC(=O)N1CCCC(=O)O (stereo unspecified) | -1% | 2% | i | 1% | -4% | ?
O=C1CCCN1CCCNS(=O)(=O)c1ccccc1 | 3% | -12% | i | 1% | ? | 1.1µM*
CCn1c(-c2ccccc2F)nc2cc(C(=O)N3CCCC(CO)C3)cc(NC(C)=O)c21 (stereo unspecified) | -1% | nt | nt | nt | nt | nt
COc1ccc(/C(N)=N/OC(=O)CC2CCCCC2)cc1OC | 4% | 19% | i | 1% | 1% | 22µM*
O=C(CCSCc1ccccc1Cl)N1CCN(c2ccc(F)cc2)CC1 | -2% | nt | i | nt | nt | 16µM*
SMILES | GRP78 ERSR act | AT treatment | Abeta rescue | Mito fusion yeast | aSyn yeast inh | TDP43 rescue
Cc1ccc(-c2c(C(=O)NCc3ccccc3)oc(=O)c3ccccc23)cc1 | 0% | 6% | i | ? | 0% | -5%
COc1ccccc1-c1cc(C(=O)N2CCN(c3ccccc3)CC2)no1 | 3% | 9% | i | 1% | 11% | 18µM*
NC(=O)[C@@H]1CCCN1C(=O)c1cc(NC(=O)c2ccccc2)cc2ncn(C3CCCC3)c12 | -6% | nt | nt | nt | nt | nt
CC1(C)S[C@@H]2[C@H](NC(=O)[C@H](N)c3ccccc3)C(=O)N2[C@@H]1C(=O)OCOC(=O)[C@@H]1N2C(=O)C[C@@H]2S(O)(O)C1(C)C | -4% | nt | nt | nt | nt | nt
CC(C)N(C(=O)[C@H]1C[C@H](CC(=O)NCC23CC4CC(CC(C4)C2)C3)C(=O)N2CCc3c([nH]c4cc(-c5ccco5)ccc34)[C@]12C)C(C)C | 0% | 6% | i | nt | -10% | 1%
CCc1cc(-c2onc(C)c2-c2cscn2)c(O)cc1OC | -5% | -3% | i | -9% | ? | 18µM*
CCOc1ccc(N(CC)C(=O)Cc2c(C(=O)O)n(C)c3ccccc23)cc1 | 0% | -3% | ? | 5% | 1% | -25%
C/C(=C\c1ccco1)CN1CCOc2ccc(CN3CCC(Oc4cccnc4)CC3)cc2C1 | 2% | nt | nt | nt | nt | nt
COc1ccc(-c2nc3n(c2C)CCC3)cc1 | -7% | 25µM* | i | 0% | 0% | -10%
Cc1nn(-c2ccccc2)c(Cl)c1CN(C(=O)CCl)c1cccc2ccccc12 | -14% | 6% | i | ? | 9% | 18µM*
COC(=O)c1ccc2nc(-c3ccccc3)c(Cc3ccc(C)cc3)n2c1 | nt | nt | i | nt | 6% | 13µM*
O=C1NN=C(c2ccc(Cl)cc2)CC1c1cccc(Br)c1 (stereo unspecified) | -7% | -2% | i | -4% | ? | 13µM*
COc1ccc(-c2nc(C)c(CCNS(=O)(=O)c3cc(C)c(C)cc3C)s2)cc1 | 0% | nt | i | nt | 18% | ?
Cc1ccc(-c2nnc(N3CCN(C(=O)c4cccs4)CC3)c3ccccc23)cc1 | -8% | 0% | i | 11% | 0% | -9%
CC(=O)Nc1cccc(-c2csc(Nc3cc(C)ccn3)n2)c1 | 6% | 0% | i | 2% | -20% | -3%
COc1ccc(F)cc1C1=CC(=O)C[C@H](c2ccc3c(c2)OCO3)C1 | 1% | 3% | i | 24% | 1% | 22µM*
Cc1c(C2(O)CCCCC2)[nH]c2ccc(C#N)cc12 | 2% | 9% | i | nt | 1% | -8%
Fc1ccc(NC(=S)N/N=C/c2ccc(F)c(F)c2)cc1 | 2% | 1% | i | -15% | -14% | ?
Cc1c(C(=O)N2CCN(C(C)C)CC2)sc2ncnc(NCc3ccco3)c12 | -4% | nt | nt | nt | nt | nt
Cc1ccccc1N1CC(c2nc3ccccc3n2CCC2CCCCC2)CC1=O (stereo unspecified) | -9% | nt | i | nt | nt | 22µM*
C[N+]1(CC(=O)c2ccccc2)CCc2ccccc2C1 (stereo unspecified) | -2% | nt | nt | nt | nt | nt
N#CCCSc1nc(N2CCOCC2)c2c(c1C#N)CCCC2 | -7% | 0% | i | -5% | 15% | 18µM*

Source: PubChem (National Center for Advancing Translational Sciences (NCATS))
